From PubChem BioAssay AID1159580 (chemical genetic matrix, 2015)
Out of some 5,500 compounds screened, about 2,000 (36%) were called active. Inconclusive results (about 18%) are left out. Rule as the data show it: active = normalized growth mostly below about 0.91 (no sharp cut-off); inconclusive = no clear call, values can overlap the other calls; inactive = mostly above about 0.92. This is one part of the list.

Assay: chemical genetic growth profiling, strain panel (AID 1159580);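 also: tested at 20 µM; growth read once vehicle control cultures reached saturation at 30 °C; 1 = growth at the plate median or of vehicle wells; lower values mean less growth of the strain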
Details: S. cerevisiae deletion strains, growth OD

Measured: normalized growth

CC(=O)O[C@@H]1CC2C(C)(C)C=CC(=O)[C@]2(C)C2CC[C@@]3(C)[C@H](c4ccoc4)OC(=O)C4OC43[C@@]21C (some centres not stated)
inactive: locus YAL021C, strain ccr4, active compounds read low 0.985 | locus YAL026C, strain drs2, active compounds read low 1 | locus YAL030W, strain snc1, active compounds read low 0.999 | locus YBL061C, strain skt5, active compounds read low 1 | locus YBR009C, strain hhf1, active compounds read low 1 | locus YBR021W, strain FUR4, active compounds read low 1.04 | locus YBR023C, strain chs3, active compounds read low 0.988 | locus YBR171W, strain sec66, active compounds read low 1.01 | locus YBR229C, strain ROT2, active compounds read low 1.01 | locus YBR231C, strain swc5, active compounds read low 1.01 | locus YBR279W, strain paf1, active compounds read low 1 | locus YCL011C, strain gbp2, active compounds read low 0.998 | locus YCL016C, strain dcc1, active compounds read low 1 | locus YCL029C, strain bik1, active compounds read low 1 | locus YCL061C, strain MRC1, active compounds read low 0.998 | locus YCL069W, strain vba3, active compounds read low 0.992 | locus YCR088W, strain abp1, active compounds read low 0.994 | locus YDL005C, strain med2, active compounds read low 0.987 | locus YDL035C, strain GPR1, active compounds read low 1.03 | locus YDL040C, strain nat1, active compounds read low 0.986 | locus YDL074C, strain BRE1, active compounds read low 1.03 | locus YDL101C, strain DUN1, active compounds read low 1.01 | locus YDL134C, strain PPH21, active compounds read low 1.02 | locus YDL185W, strain tfp1, active compounds read low 0.984 | locus YDL192W, strain arf1, active compounds read low 1 | locus YDR001C, strain nth1, active compounds read low 0.995 | locus YDR069C, strain doa4, active compounds read low 0.985 | locus YDR101C, strain arx1, active compounds read low 1 | locus YDR137W, strain rgp1, active compounds read low 0.974 | locus YDR159W, strain sac3, active compounds read low 0.988 | locus YDR162C, strain NBP2, active compounds read low 1.04 | locus YDR195W, strain ref2 1 | locus YDR297W, strain sur2, active compounds read low 0.994 | locus YDR318W, strain mcm21, active compounds read low 1.01 | locus YDR334W, strain swr1, active compounds read low 1.01 | locus YDR335W, strain msn5, active compounds read low 0.997 | locus YDR388W, active compounds read low 1 | locus YDR392W, strain spt3, active compounds read low 0.963 | locus YDR502C, strain sam2, active compounds read low 0.991 | locus YEL003W, strain gim4, active compounds read low 0.984 | locus YEL037C, strain rad23, active compounds read low 0.998 | locus YEL061C, strain CIN8 (second series), active compounds read low 0.995 | locus YER015W, strain faa2, active compounds read low 1 | locus YER016W, strain bim1, active compounds read low 0.993 | locus YER110C, active compounds read low 1 | locus YER111C, strain swi4, active compounds read low 1 | locus YER155C, strain BEM2 (second series), active compounds read low 0.996 | locus YER155C, strain BEM2, active compounds read low 1.01 | locus YER167W, strain BCK2, active compounds read low 1.03 | locus YFR010W, strain ubp6, active compounds read low 1.04 | locus YGL078C, strain dbp3, active compounds read low 0.986 | locus YGL086W, strain mad1, active compounds read low 1 | locus YGL167C, strain pmr1, active compounds read low 0.991 | locus YGL173C, strain kem1, active compounds read low 0.996 | locus YGL227W, strain vid30, active compounds read low 0.992 | locus YGL240W, strain doc1, active compounds read low 0.983 | locus YGL248W, strain PDE1, active compounds read low 1.02 | locus YGL253W, strain hxk2, active compounds read low 0.977 | locus YGR135W, strain pre9, active compounds read low 0.987 | locus YGR229C, strain SMI1, active compounds read low 1.04 | locus YGR252W, strain gcn5, active compounds read low 0.994 | locus YHR013C, strain ard1, active compounds read low 1.01 | locus YHR027C, strain rpn1, active compounds read low 1 | locus YHR030C, strain SLT2, active compounds read low 1.01 | locus YHR079C, strain IRE1 (second series), active compounds read low 1 | locus YHR094C, strain hxt1, active compounds read low 0.995 | locus YHR129C, strain ARP1, active compounds read low 1.02 | locus YHR142W, strain chs7, active compounds read low 0.987 | locus YHR200W, strain rpn10, active compounds read low 0.998 | locus YIL066C, strain RNR3, active compounds read low 1.02 | locus YIL073C, strain SPO22, active compounds read low 1.03 | locus YIL125W, strain kgd1, active compounds read low 1.01 | locus YIR030C, strain dcg1, active compounds read low 0.996 | locus YJL092W, strain hpr5, active compounds read low 1 | locus YJL095W, strain BCK1 (second series), active compounds read low 1 | locus YJL095W, strain BCK1, active compounds read low 1.01 | locus YJL115W, strain asf1, active compounds read low 1 | locus YJL129C, strain trk1, active compounds read low 0.994 | locus YJL134W, strain LCB3, active compounds read low 1.01 | locus YJL154C, strain vps35, active compounds read low 0.999 | locus YJL164C, strain tpk1, active compounds read low 0.996 | locus YJL166W, strain qcr8, active compounds read low 0.992 | locus YJL168C, strain set2, active compounds read low 1 | locus YJL187C, strain SWE1 (second series), active compounds read low 1.01 | locus YJL187C, strain SWE1, active compounds read low 1 | locus YJR043C, strain POL32, active compounds read low 1.03 | locus YJR075W, strain HOC1, active compounds read low 1.02 | locus YKL068W, active compounds read low 1 | locus YKL085W, strain MDH1 (second series), active compounds read low 1 | locus YKL085W, strain MDH1, active compounds read low 1 | locus YKL160W, strain elf1, active compounds read low 0.997 | locus YKL190W, strain CNB1, active compounds read low 1.02 | locus YKR001C, strain vps1, active compounds read low 1 | locus YKR026C, strain gcn3, active compounds read low 0.996 | locus YKR091W, strain srl3, active compounds read low 1 | locus YLL001W, strain dnm1, active compounds read low 1.01 | locus YLL026W, active compounds read low 1 | locus YLL041C, strain sdh2, active compounds read low 1 | locus YLR027C, strain aat2, active compounds read low 0.997 | locus YLR039C, strain RIC1, active compounds read low 1.05 | locus YLR058C, strain SHM2, active compounds read low 1.03 | locus YLR102C, strain apc9, active compounds read low 0.998 | locus YLR221C, strain rsa3, active compounds read low 0.991 | locus YLR258W, strain gsy2, active compounds read low 0.984 | locus YLR262C, strain YPT6 (second series), active compounds read low 1 | locus YLR262C, strain YPT6, active compounds read low 1.09 | locus YLR268W, strain sec22, active compounds read low 1 | locus YLR320W, strain mms22, active compounds read low 0.999 | locus YLR330W, strain CHS5, active compounds read low 1.01 | locus YLR342W, strain FKS1 (second series), active compounds read low 0.989 | locus YLR342W, strain FKS1, active compounds read low 1 | locus YLR357W, strain rsc2, active compounds read low 1.02 | locus YLR370C, strain arc18, active compounds read low 0.999 | locus YLR371W, strain rom2, active compounds read low 1.01 | locus YLR384C, strain iki3, active compounds read low 1.01 | locus YLR418C, strain cdc73, active compounds read low 0.973 | locus YML016C, strain PPZ1, active compounds read low 1.02 | locus YML032C, strain rad52, active compounds read low 1 | locus YML120C, strain ndi1, active compounds read low 1 | locus YML124C, strain tub3, active compounds read low 1 | locus YMR058W, strain fet3, active compounds read low 1 | locus YMR078C, strain ctf18, active compounds read low 0.985 | locus YMR125W, strain sto1, active compounds read low 0.999 | locus YMR129W, active compounds read low 0.99 | locus YMR205C, strain PFK2, active compounds read low 0.996 | locus YMR223W, strain ubp8, active compounds read low 0.997 | locus YMR231W, strain pep5, active compounds read low 0.973 | locus YMR307W, strain GAS1, active compounds read low 1.02 | locus YNL067W, strain RPL9B, active compounds read low 1.02 | locus YNL071W, strain lat1, active compounds read low 0.994 | locus YNL128W, strain TEP1, active compounds read low 1.02 | locus YNL209W, strain ssb2, active compounds read low 1.01 | locus YNL233W, strain BNI4, active compounds read low 1.02 | locus YNL248C, strain rpa49, active compounds read low 1.01 | locus YNL250W, strain rad50, active compounds read low 0.989 | locus YNL271C, strain bni1, active compounds read low 1 | locus YNL298W, strain CLA4, active compounds read low 0.998 | locus YNL307C, strain MCK1, active compounds read low 0.993 | locus YNL322C, strain KRE1 (second series), active compounds read low 1 | locus YNR049C, strain mso1, active compounds read low 1 | locus YNR052C, strain pop2, active compounds read low 1 | locus YOL012C, strain htz1 0.75 | locus YOL147C, strain pex11, active compounds read low 0.995 | locus YOR001W, strain rrp6, active compounds read low 0.995 | locus YOR061W, strain CKA2, active compounds read low 1.02 | locus YOR069W, strain VPS5, active compounds read low 1.01 | locus YOR070C, strain gyp1, active compounds read low 0.998 | locus YOR080W, strain dia2, active compounds read low 0.993 | locus YOR083W, strain WHI5, active compounds read low 1 | locus YOR106W, strain vam3, active compounds read low 1.01 | locus YOR136W, strain idh2, active compounds read low 1 | locus YOR144C, strain elg1, active compounds read low 1.01 | locus YOR184W, strain ser1, active compounds read low 1.01 | locus YOR265W, strain rbl2, active compounds read low 0.997 | locus YOR270C, strain vph1, active compounds read low 0.956 | locus YOR290C, strain snf2, active compounds read low 0.968 | locus YOR316C, strain cot1, active compounds read low 0.993 | locus YPL051W, strain arl3, active compounds read low 1.03 | locus YPL055C, strain LGE1, active compounds read low 1.03 | locus YPL078C, strain atp4, active compounds read low 0.983 | locus YPL106C, strain sse1, active compounds read low 1.02 | locus YPL240C, strain hsp82, active compounds read low 0.998 | locus YPR119W, strain clb2, active compounds read low 0.998 | locus YPR141C, strain kar3, active compounds read low 0.998 | locus YPR163C, strain tif3, active compounds read low 1.01 | locus YPR167C, strain met16, active compounds read low 0.997 | strain wtn01, active compounds read low 1.01
